Assay results published in PubChem BioAssay AID624330 (Southern Research Specialized Biocontainment Screening …, 2012).
In all, about 340,000 compounds went through this assay and about 2,100 (0.62%) were called active.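 The calls were made as follows: active = first-screen hits whose inhibition reached a set limit at any dose in the follow-up dose series; inconclusive = inhibition above the set first-screen limit but never retested; inactive = the rest.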 Only a sample is shown. Results with a measured potency or affinity are listed apart.

target: Rac GTPase-activating protein 1 (Homo sapiens) (UniProt Q9H0H5); experiment: MgcRacGAP GTPase-activating activity inhibitors, confirmation, biochemical, ADP Hunter fluorescence, primary and confirmatory (AID 624330); details: MgcRacGAP-stimulated Rac1 GTP hydrolysis, at 30 µM, active compounds read high, GST-tagged Rac1 F28L mutant substrate;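 also: fluorescence reports GDP produced by GAP-driven GTP hydrolysis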
Sequence (Q9H0H5 whole entry, looked up): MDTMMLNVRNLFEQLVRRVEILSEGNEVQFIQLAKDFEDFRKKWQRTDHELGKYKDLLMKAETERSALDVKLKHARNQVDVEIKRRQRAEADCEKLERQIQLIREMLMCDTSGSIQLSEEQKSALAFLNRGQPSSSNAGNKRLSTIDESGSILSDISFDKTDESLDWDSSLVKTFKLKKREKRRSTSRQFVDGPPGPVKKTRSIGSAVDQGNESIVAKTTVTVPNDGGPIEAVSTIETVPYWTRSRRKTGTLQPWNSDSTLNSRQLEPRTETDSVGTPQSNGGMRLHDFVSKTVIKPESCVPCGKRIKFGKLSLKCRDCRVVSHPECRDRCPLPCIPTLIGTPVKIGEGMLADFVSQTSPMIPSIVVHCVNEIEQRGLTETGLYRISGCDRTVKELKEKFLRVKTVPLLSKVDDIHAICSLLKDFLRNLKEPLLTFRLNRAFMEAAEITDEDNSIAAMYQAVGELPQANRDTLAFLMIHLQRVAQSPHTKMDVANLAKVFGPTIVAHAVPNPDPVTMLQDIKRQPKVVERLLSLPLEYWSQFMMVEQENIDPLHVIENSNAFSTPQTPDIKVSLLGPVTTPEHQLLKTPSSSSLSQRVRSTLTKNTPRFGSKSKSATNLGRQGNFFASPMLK

inhibition, inactive:
COc1nonc1NC(=O)CSc1nc2ccccc2[nH]1 9.74%
Oc1cccc(Nc2c3ccccc3nc3ccccc23)c1 16.7%
c1ccc(Nc2cccc(Nc3ccccc3)c2)cc1 19.8%
OC1(CC#CCN2CCCCC2)c2ccccc2-c2ccccc21 11.1%
O=C(c1ccco1)N1N=C2CCCCCC2C1(O)C(F)(F)F (configuration not stated) 1.94%
Cc1ccc(OCCOCCN2CCN(C)CC2)c([N+](=O)[O-])c1 31.9%
Cc1ccc(OCCN2CCNCC2)c([N+](=O)[O-])c1 21.6%
C=CCNCCCCOc1ccc(C)cc1[N+](=O)[O-] 14%
Cc1ccc(OCCOCCNC(C)(C)C)c([N+](=O)[O-])c1 29.6%
Cc1cc(C)n(CCCN2CCC(C(=O)Nc3cccc(-c4cccc(F)c4)c3)CC2)n1 11.5%
Cc1ccccc1C(=O)NC1CC2CCCC(C1)N2Cc1ccccc1Cl (configuration not stated) 11.5%
Cc1c(C(=O)NCC(c2ccco2)N(C)C)oc2c(Cl)cccc12 (configuration not stated) 5.84%
COc1cc2c(cc1OC)C1=C(C#N)CC/C(=N\S(=O)(=O)c3cccc(Cl)c3)N1CC2 4.99%
CC(C)CNC(=O)CN1C(=O)NC2(CCc3ccccc32)C1=O (configuration not stated) 10.8%
CN1C(=O)/C(=C/C=C2\SCCN2C)OC1=S 8.62%
CN1C(=O)/C(=C\C=C2/CCCN2C)N(C)C1=S 28.8%
CCN1C(=O)/C(=C/C=C2/CCCN2C)OC1=S 5.72%
CN1CCS/C1=C\C=C1/SC(=S)N(CC(=O)O)C1=O 16.9%
Cc1ccc(S(=O)(=O)N2CCN(CN3C(=O)CC4(CCCC4)C3=O)CC2)cc1 1.32%
COc1cc(/C=N/n2c(C3CCCCC3)n[nH]c2=S)cc(Br)c1O 12.6%
C=CCOc1ccc(/C=N/n2nnnc2N)cc1OC 12.5%
CCOc1ccc(/C=N/n2nnnc2N)cc1OCC 9.77%
COc1ccc(/C=N/n2nnnc2N)cc1OC 8.91%
COc1cc(/C=N/n2nnnc2N)ccc1OC(C)=O 23.6%
COc1cc(/C=N/n2c(C3CCCCC3)n[nH]c2=S)cc(OC)c1O 15.8%
O=C(/C=C\c1ccco1)NC(=S)Nc1ccccc1O 15.2%
COc1cccc(NC(=S)NC(=O)c2cccnc2)c1 13.8%
CN(C)C1=NCCN1CCCC1CCCC1 4.05%
CC(C)N(Cc1nccn1C)C(=O)C1CCC(=O)N(CCc2ccccc2)C1 (configuration not stated) 12.2%
Cc1ccc(/C(N)=N/OC(=O)CCCc2ccccc2)cc1 7.16%
CCOC(=O)Nc1c(C(=O)OC)[nH]c2cccc(OC)c12 9.48%
COc1ccc2c(N)c(C(=O)NN)[nH]c2c1 27.6%
COC(=O)c1cc(S(=O)(=O)NC2CCC(C)CC2)cn1C (configuration not stated) 0.48%
Cc1ccc(OCCC(=O)OCC(=O)NC(=O)NCc2ccccc2)cc1 3.66%
CN=c1scc(C)n1/N=C/c1ccc(O)c(O)c1O -36.1%
Cc1nnc(C)n1/N=C/c1ccc(O)cc1 13%
CN=c1scc(-c2cccs2)n1/N=C/c1ccccc1O 23.1%
Cc1ccc(CN2CCN(/N=C/c3ccc(O)c(O)c3)CC2)cc1 31.8%
CCN=c1scc(C)n1/N=C/c1ccsc1 25.8%
CN=c1scc(C)n1/N=C/c1ccc2c(c1)OCO2 18.6%
Cn1nnnc1SCCNCc1cccnc1 -1.39%
COC(=O)c1ccc(NC(=O)C(=O)N2CCN(C(=S)Nc3cccc(OC)c3)CC2)cc1 7.83%
Cc1ccc(C)c(C(=O)C(C)Sc2nc3nn(-c4ccccc4)c(=O)c-3c3n2CCCCC3)c1 (configuration not stated) -2.59%
Cc1ccc2nsnc2c1NC(=O)COc1ccccc1F 11.1%
O=C(/C=C/c1ccco1)NC(=S)Nc1ccccc1 10.7%
CC(=O)c1ccc(NC(=S)NC(=O)/C=C/c2ccco2)cc1 21.8%
O=C(/C=C/c1ccco1)NCCc1ccccc1 6.75%
O=C(O)CCCCCNC(=O)/C=C/c1ccco1 5.1%
COc1ccccc1OCC(=O)Nc1cc(C(F)(F)F)ccc1-n1cncn1 0.07%
COc1cccc(C#Cc2c(C=O)n(C)c3ccccc23)c1 8.82%
Cc1cn(CC(=O)NCc2ccc(N(C)C)cc2)c(=O)[nH]c1=O 11.4%
CCOc1ccc(CNC(=O)c2ccc3c(c2)N(CC)CCS3)cc1 14%
c1ccc(Nc2cccc3c(Nc4ccccc4)cccc23)cc1 8.14%
O=C(O)c1ccccc1Nc1cccc(C(F)(F)F)c1 8.9%
Nc1cccc(Nc2ccccc2)c1 8.97%
Nc1cc(C(=O)O)ccc1Nc1ccccc1 25.7%
Nc1ccc(Nc2ccccc2N)cc1 24.3%
Nc1cc(C(F)(F)F)ccc1Nc1ccccc1 6.27%
CCOc1cc(N2CCOCC2)c(OCC)cc1NC(=O)COC(=O)c1ccc(Cl)nc1 1.55%
O=C(Nc1cccc(-c2csc(Nc3ccc(Cl)cc3)n2)c1)c1ccccc1 2.45%
N#Cc1c(-c2ccccc2)cc(C2CC2)nc1SCC(=O)O 12.8%
COc1ccc(/C=N/Nc2nn3cnnc3c3ccccc23)cc1 13.1%
COc1cccc(/C=N/Nc2nn3cnnc3c3ccccc23)c1O 7.65%
COc1cccc(/C=N/Nc2nn3cnnc3c3ccccc23)c1 19.3%
COc1ccc(OC)c(/C=N/Nc2nncn2/N=C/c2cc(OC)ccc2OC)c1 6.03%
COc1cc(/C=N\Nc2nncn2N)ccc1OC(C)=O -4.26%
Oc1cccc(/C=N/Nc2nn3cnnc3c3ccccc23)c1 24.6%
CC(C)Cn1c(=O)c(-[n+]2ccccc2)c([O-])c2ccccc21 12.6%
O=C(OCc1ccccc1)N1CCC2CC1c1cc(Cl)ccc12 (configuration not stated) 2.05%
Cc1nn(-c2ncc(C(F)(F)F)cc2Cl)c(=O)n1-c1ccccc1Cl 5.45%
CCCS(=O)(=O)NCc1cn2cccc(C)c2n1 4.87%
CC(=O)N1CCN(c2ccc([N+](=O)[O-])c(NCC3CCCO3)c2)CC1 (configuration not stated) 7.45%
COc1cc(C(=O)OCn2nnc3ccccc3c2=O)cc(OC)c1OC 5.8%
COc1ccc(NC(=O)c2noc3c2CCC3)cc1 14.6%
COc1ccc(C2C3=C(CC(C)(C)CC3=O)Oc3ncn4nc(-c5cccnc5)nc4c32)cc1 (configuration not stated) 1.38%
O=C(CCCc1c[nH]c2ccccc12)N[C@@H](Cc1c[nH]c2ccccc12)C(=O)O 9.15%
COc1cccc(CNC(=O)C2CCCN(S(C)(=O)=O)C2)c1 (configuration not stated) -2.27%
CC(C)(C)c1nc2ccc(NS(=O)(=O)c3ccc(F)c(F)c3F)cc2[nH]1 -2.67%
CS(=O)(=O)Nc1ccc(C(=O)Nc2ccccc2Sc2ccccc2)cc1 9.8%
Cc1nc(CN(C)Cc2nc(Cc3cccc(F)c3)no2)cs1 5.6%
O=S(=O)(NC(=NC1CCCCC1)c1ccccc1)c1ccccc1 4.1%
COc1ccc(CCC(=O)N2CCCC(Nc3ccc(OC)cc3)C2)cc1 (configuration not stated) -28.9%
O=C(CCc1ccccc1)N1CCCC(Nc2ccc(F)cc2)C1 (configuration not stated) 5.33%
Cc1ccc(NC2CCCN(C(=O)CCc3cn[nH]c3)C2)cc1C (configuration not stated) 14.1%
Cc1ncsc1CCC(=O)N1CCCC(Nc2ccc(C(C)C)cc2)C1 (configuration not stated) 5.76%
COc1ccc(CCC(=O)N2CCCC(Nc3ccccc3)C2)cc1OC (configuration not stated) 3.2%
Cc1ccc(NC2CCCN(C(=O)CCc3scnc3C)C2)cc1C (configuration not stated) 10.7%
CC(C)c1ccc(NC2CCCN(C(=O)CCc3cn[nH]c3)C2)cc1 (configuration not stated) 11.8%
COc1ccc(NC2CCCN(C(=O)CCc3cccc(Cl)c3)C2)cc1 (configuration not stated) -4.43%
Cc1ccc(NC(=O)C2CCCN(C(=O)NCc3ccccc3)C2)c(C)c1 (configuration not stated) 5.67%
CCOC(=O)CCCn1c(C)nc(=O)c(-c2ccccc2)c1C -2.8%
CCCCCCC(=O)OCC(=O)c1ccc2c(c1)NC(=O)CO2 4%
COc1ccccc1NC(=S)N(CCN(C)C)C(C)c1ccncc1 (configuration not stated) 4.01%
O=S1(=O)N[C@@H](CC2CCCCC2)COc2cc(Br)ccc21 6.23%
COCC(=O)Nc1cc(C)cn(Cc2cccc(C(F)(F)F)c2)c1=O 3.75%
COc1ccc(CCNC(=O)c2[nH]c(C)c(C(C)=O)c2C)cc1 2.68%
CN(c1ccccc1)S(=O)(=O)c1cccc(NC(=O)CSc2ncn[nH]2)c1 5.76%
Cc1cc(Cl)ccc1OCC(=O)NCc1ccncc1 5.06%
O=C(c1ccccc1-c1ncc[nH]1)N1CCCC(Nc2ccc(F)cc2)C1 (configuration not stated) 2.49%
CC(C)c1ccc(NC2CCCN(C(=O)c3ccccc3-c3ncc[nH]3)C2)cc1 (configuration not stated) 8.99%
COc1ccc(NC2CCCN(C(=O)c3ccc(OC)cc3OC)C2)cc1 (configuration not stated) -1.47%
COc1ccc(OC)c(C(=O)N2CCCC(Nc3ccc(F)cc3)C2)c1 (configuration not stated) 12.4%
